Assay results: the supplement of paper PMC8975748
Counter-ions that a name gives are not always drawn.

system: Saccharomyces cerevisiae BY4741 SeMeCo community; assay: z-score of subpopulation abundance vs DMSO median, subpopulation auxotrophic for LUM; higher = larger share of this subpopulation than in DMSO controls; details: 10 µM; 24 h; SM minimal medium; subpopulation (auxotrophy): LUM
In short: (§1)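 Scoring was based on each subpopulation's abundance, expressed as a z-score against the vehicle-well median. A Saccharomyces cerevisiae BY4741 community with four plasmids, each restoring one auxotrophy and encoding a distinct fluorescent protein, was pre-grown overnight to OD600 1.0, diluted to 0.3, and added at 70 µl to 384-well plates acoustically predosed with library drugs (10 µM final). It then grew 24 h in minimal SM medium before paraformaldehyde fixation and automated confocal microscopy, with single-auxotroph fluorescent strains setting thresholds and autofluorescence correction.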

Structure (SMILES) | z-score of subpopulation abundance
COC(=O)C1=C(C)NC(C)=C(C(=O)OC(C)(C)CN(C)CCC(c2ccccc2)c2ccccc2)C1c1cccc([N+](=O)[O-])c1 (stereo unspecified) [Lercanidipine hydrochloride] | 0.24
O=c1[nH]c2ccccc2n1CCN1CCN(c2cccc(C(F)(F)F)c2)CC1 [Flibanserin] | -0.43
NC1CCN(c2nc3c(cc2F)c(=O)c(C(=O)O)cn3-c2ccc(F)cc2F)C1 (stereo unspecified) [Tosufloxacin p-Toluenesulfonate Hydrate] | -0.71
CC1(C)S[C@@H]2[C@H](NC(=O)[C@H](NC(=O)N3CCNC3=O)c3ccccc3)C(=O)N2[C@H]1C(=O)O [Azlocillin sodium salt] | 0.86
CCN(CC)CCOC(=O)c1ccc(N)cc1Cl [Chloroprocaine HCl] | 0.45

system: Saccharomyces cerevisiae BY4741 SeMeCo community; assay: z-score of subpopulation abundance vs DMSO median, subpopulation auxotrophic for HLUM; higher = larger share of this subpopulation than in DMSO controls; details: 10 µM; 24 h; SM minimal medium; subpopulation (auxotrophy): HLUM
In short: as §1

Structure (SMILES) | z-score of subpopulation abundance
C=C[C@]1(C)C[C@@H](OC(=O)CSC(C)(C)CNC(=O)[C@H](N)C(C)C)[C@]2(C)[C@H](C)CC[C@]3(CCC(=O)[C@H]32)[C@@H](C)[C@@H]1O [Valnemulin HCl] | 0.48
C[N+]1(C)CCC(=C(c2ccccc2)c2ccccc2)CC1 [Diphemanil Methylsulfate] | -0.18
CC[C@H]1OC(=O)[C@H](C)[C@@H](O[C@H]2C[C@@](C)(OC)[C@@H](O)[C@H](C)O2)[C@H](C)[C@@H](O[C@@H]2O[C@H](C)C[C@H](N(C)C)[C@H]2O)[C@](C)(O)C[C@@H](C)/C(=N\OCOCCOC)[C@H](C)[C@@H](O)[C@]1(C)O [Roxithromycin] | -0.6
NCc1ccccc1CC(=O)N[C@@H]1C(=O)N2C(C(=O)O)=C(CSc3nnnn3CC(=O)O)CS[C@H]12 [Ceforanide] | 1.14
CC(C(=O)O)c1cccc(C(=O)c2ccccc2)c1 (stereo unspecified) [Ketoprofen] | 1.1
C#C[C@]1(O)CC[C@H]2[C@@H]3CCC4=Cc5oncc5C[C@]4(C)[C@H]3CC[C@@]21C [Danazol] | -0.4
Cc1c(OCC(F)(F)F)ccnc1C[S+]([O-])c1nc2ccccc2[nH]1 (stereo unspecified) [Lansoprazole] | 1.37
CC(C(O)c1ccc(O)cc1)N1CCC(Cc2ccccc2)CC1 (stereo unspecified) [Ifenprodil Tartrate] | -1.11
Cc1ncc([N+](=O)[O-])n1C [Dimetridazole] | 0.31
CC(=O)OCC[N+](C)(C)C [Acetylcholine iodide] | -1.3
CC(=O)N1CCN(c2ccc(OCC3COC(Cn4ccnc4)(c4ccc(Cl)cc4Cl)O3)cc2)CC1 (stereo unspecified) [Ketoconazole] | -0.62
CN1C2CCCC1CC(NC(=O)c1nn(C)c3ccccc13)C2 (stereo unspecified) [Granisetron HCl] | -0.37
NC(=O)OCC(COC(N)=O)c1ccccc1 [Felbamate] | -0.68
CCCN(CCC)CCc1cccc2c1CC(=O)N2 [Ropinirole HCl] | 0.64
CC(=O)NO [Acetohydroxamic acid] | 0.86
COc1ccc2c3c1O[C@H]1C[C@@H](O)C=C[C@@]31CCN(C)C2 [Galanthamine HBr] | -0.98
CCN(CC)CC#CCOC(=O)C(O)(c1ccccc1)C1CCCCC1 (stereo unspecified) [Oxybutynin chloride] | -0.26
O=C1CC2(CCCC2)CC(=O)N1CCCCN1CCN(c2ncccn2)CC1 [Buspirone HCl] | 0.74
Cc1ccc(-c2cc(C(F)(F)F)nn2-c2ccc(S(N)(=O)=O)cc2)cc1 [Celecoxib] | -0.44
Cc1cccc(N(C)C(=S)Oc2ccc3ccccc3c2)c1 [Tolnaftate] | -1.09
CC(C)Cc1ccc(C(C)C(=O)O)cc1 (stereo unspecified) [Ibuprofen Lysine] | -1.27
O=C(Nc1cc(Cl)cc(Cl)c1O)c1c(O)c(Cl)cc(Cl)c1Cl [Oxyclozanide] | 2.05
CN1CCN(CC(=O)N2c3ccccc3C(=O)Nc3cccnc32)CC1 [Pirenzepine dihydrochloride] | -0.89
O=C(O)CCc1nc(-c2ccccc2)c(-c2ccccc2)o1 [Oxaprozin] | -0.44
CC[C@H]1OC(=O)[C@H](C)[C@@H](O[C@H]2C[C@@](C)(OC)[C@@H](O)[C@H](C)O2)[C@H](C)[C@@H](O[C@@H]2O[C@H](C)C[C@H](N(C)C)[C@H]2O)[C@](C)(O)C[C@@H](C)C(=O)[C@H](C)[C@H]2OC(=O)O[C@@]21C [Erythromycin Cyclocarbonate] | 0.39
CC(Cc1ccc(O)c(O)c1)C(C)Cc1ccc(O)c(O)c1 (stereo unspecified) [Nordihydroguaiaretic acid (NDGA)] | -0.44
